The values that follow come from PubChem BioAssay.

A short description of assay [1]: compounds binding Alexa647 anti-His antibody – biochemical, small-molecule microarray, 635 nm fluorescence, artefact control for SMM control protein annotation, primary screen (AID 1128).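 Also: score merges feature fluorescence with signal-to-noise for each printed compound spot.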 The settings on record: higher = more signal.
Assay [2] relates to Human papillomavirus type 1a E7 protein (residues 1-88). Kind of assay: HPV1a E7 small-molecule binders, primary screen, biochemical, small-molecule microarray, residues 1-88, 635 nm (AID 1129). The settings on record: small-molecule microarray binding, fluorescence 635 nm; higher = more signal.
The target of assay [3] is Focal adhesion kinase 1 (Homo sapiens) (UniProt Q05397). Kind of assay: PTK2 protein binding on printed compound slides – biochemical, small-molecule microarray, 635/667 nm fluorescence, BSA, DTT, primary screen (AID 1130).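 Also: composite of spot emission at 667 nm and signal to noise over triplicate slides.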 The conditions noted are these: 635 nm fluorescence, higher = more signal.
Focal adhesion kinase 1 (Homo sapiens), sequence (Q05397 whole entry, looked up): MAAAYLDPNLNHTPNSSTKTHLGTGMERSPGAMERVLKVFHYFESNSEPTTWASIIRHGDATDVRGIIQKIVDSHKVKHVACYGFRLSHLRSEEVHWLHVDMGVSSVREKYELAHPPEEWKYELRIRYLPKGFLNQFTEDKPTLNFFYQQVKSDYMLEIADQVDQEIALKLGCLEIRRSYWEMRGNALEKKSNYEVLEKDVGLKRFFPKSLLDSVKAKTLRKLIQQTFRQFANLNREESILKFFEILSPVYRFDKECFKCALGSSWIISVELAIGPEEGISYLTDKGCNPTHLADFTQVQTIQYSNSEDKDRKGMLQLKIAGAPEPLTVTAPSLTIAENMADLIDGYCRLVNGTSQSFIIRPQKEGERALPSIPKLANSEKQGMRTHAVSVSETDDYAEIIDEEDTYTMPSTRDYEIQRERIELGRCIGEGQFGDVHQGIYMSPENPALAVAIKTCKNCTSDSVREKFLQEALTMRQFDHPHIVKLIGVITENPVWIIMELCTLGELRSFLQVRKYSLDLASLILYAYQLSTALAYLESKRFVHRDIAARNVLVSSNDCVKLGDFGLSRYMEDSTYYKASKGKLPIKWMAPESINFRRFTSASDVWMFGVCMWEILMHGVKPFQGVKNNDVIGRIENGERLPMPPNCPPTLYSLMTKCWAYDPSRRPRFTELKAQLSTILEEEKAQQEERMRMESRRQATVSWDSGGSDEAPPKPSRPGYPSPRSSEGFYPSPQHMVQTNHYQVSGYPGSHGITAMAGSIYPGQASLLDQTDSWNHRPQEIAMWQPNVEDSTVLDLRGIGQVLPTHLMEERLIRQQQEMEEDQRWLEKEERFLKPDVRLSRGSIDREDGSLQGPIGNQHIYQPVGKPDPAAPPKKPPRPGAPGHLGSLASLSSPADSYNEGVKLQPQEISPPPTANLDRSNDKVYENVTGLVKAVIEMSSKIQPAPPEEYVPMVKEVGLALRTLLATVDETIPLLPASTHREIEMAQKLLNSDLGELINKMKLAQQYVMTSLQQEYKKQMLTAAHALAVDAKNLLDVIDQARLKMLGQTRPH
In assay [4] the test system is Fibrinogen (Alexa647-labelled). Kind of assay: Alexa647-fibrinogen binding to printed small molecules – biochemical, small-molecule microarray, 635/667 nm fluorescence, artefact control for SMM control-protein annotation, profiling panel (AID 1131).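 Also: z-score merges 667 nm fluorescence with per-spot signal-to-noise over triplicate slides.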 The conditions noted are these: fibrinogen-A647 binding fluorescence, higher = more signal.
Assay [5] addresses Follistatin (Homo sapiens) (UniProt P19883). Kind of assay: FST protein binding to printed compounds – biochemical, small-molecule microarray, 635/667 nm fluorescence, primary screen (AID 1132). The conditions noted are these: 635 nm fluorescence, higher = more signal.
The target in assay [6] is Fibroblast growth factor 2 (Homo sapiens) (UniProt P09038). Kind of assay: basic fibroblast growth factor binding to printed compounds – biochemical, small-molecule microarray, 635/667 nm fluorescence, primary screen (AID 1133). The conditions noted are these: FGF2, fluorescence 635/667, higher = more signal.
Fibroblast growth factor 2 (Homo sapiens), sequence (P09038 whole entry, looked up): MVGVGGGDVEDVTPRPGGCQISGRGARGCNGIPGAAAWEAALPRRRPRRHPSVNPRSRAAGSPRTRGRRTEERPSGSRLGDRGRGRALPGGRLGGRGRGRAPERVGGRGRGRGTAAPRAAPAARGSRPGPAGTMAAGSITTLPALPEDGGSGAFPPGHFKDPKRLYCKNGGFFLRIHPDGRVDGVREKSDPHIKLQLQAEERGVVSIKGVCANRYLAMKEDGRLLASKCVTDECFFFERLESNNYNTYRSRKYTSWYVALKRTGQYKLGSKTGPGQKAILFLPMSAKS
The nature of assay [7]: JC-1 mitochondrial potential readout, lung cancer cells – cell-based, A549, JC-1 fluorescence, basal, 24 h, 100 nL, profiling panel (AID 1138).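 Also: A549 lung adenocarcinoma cells under basal conditions with no added stimulus; test concentration not given here.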 The conditions noted are these: higher = more signal.
In a further assay the test system is Lefty1. Kind of assay: Lefty1 protein binding to printed compounds – biochemical, small-molecule microarray, 635/667 nm fluorescence, primary screen (AID 1139). The settings on record: fluorescence 635/667, higher = more signal.
The subject of assay [8] is wheat germ agglutinin (Triticum aestivum), Alexa647-labelled. Kind of assay: Alexa647-WGA lectin binding to printed small molecules – biochemical, small-molecule microarray, 635/667 nm fluorescence, artefact control for SMM control-protein annotation, profiling panel (AID 1140).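 Also: score merges 667 nm feature emission with signal to noise over triplicate slides.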 The conditions noted are these: WGA-A647 binding, 635 nm fluorescence, higher = more signal.
For assay [9], the target named is Luciferin 4-monooxygenase (Photinus pyralis) (UniProt P08659). Kind of assay: inhibition of purified Photinus pyralis luciferase – biochemical, luminescence, purified enzyme, 2006 set, primary screen (AID 1141).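 Also: cell-free assay with purified firefly luciferase at 100 ng per well in PBS; test concentration not given here.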 The conditions noted are these: purified firefly luciferase, SteadyGlo luminescence, 30 min; higher = more signal, called active from +8 up or from −8 down.
Luciferin 4-monooxygenase (Photinus pyralis), sequence (P08659 whole entry, looked up): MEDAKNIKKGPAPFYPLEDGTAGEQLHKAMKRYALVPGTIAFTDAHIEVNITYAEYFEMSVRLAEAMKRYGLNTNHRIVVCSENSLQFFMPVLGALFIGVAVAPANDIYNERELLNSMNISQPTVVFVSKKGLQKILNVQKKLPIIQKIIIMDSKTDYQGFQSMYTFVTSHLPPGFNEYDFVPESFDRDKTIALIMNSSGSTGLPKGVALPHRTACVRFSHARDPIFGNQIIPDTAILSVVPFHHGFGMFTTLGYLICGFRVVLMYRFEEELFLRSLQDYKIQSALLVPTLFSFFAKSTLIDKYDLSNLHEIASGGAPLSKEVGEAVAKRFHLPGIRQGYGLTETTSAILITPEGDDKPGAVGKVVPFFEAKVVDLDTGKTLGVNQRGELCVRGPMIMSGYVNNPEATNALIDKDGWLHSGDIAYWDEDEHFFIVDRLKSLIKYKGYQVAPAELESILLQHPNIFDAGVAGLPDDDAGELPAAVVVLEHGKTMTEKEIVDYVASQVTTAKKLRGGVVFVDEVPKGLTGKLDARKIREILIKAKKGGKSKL

Calls of active or inactive are those of the source.

Follistatin (Homo sapiens), sequence (P19883 whole entry, looked up): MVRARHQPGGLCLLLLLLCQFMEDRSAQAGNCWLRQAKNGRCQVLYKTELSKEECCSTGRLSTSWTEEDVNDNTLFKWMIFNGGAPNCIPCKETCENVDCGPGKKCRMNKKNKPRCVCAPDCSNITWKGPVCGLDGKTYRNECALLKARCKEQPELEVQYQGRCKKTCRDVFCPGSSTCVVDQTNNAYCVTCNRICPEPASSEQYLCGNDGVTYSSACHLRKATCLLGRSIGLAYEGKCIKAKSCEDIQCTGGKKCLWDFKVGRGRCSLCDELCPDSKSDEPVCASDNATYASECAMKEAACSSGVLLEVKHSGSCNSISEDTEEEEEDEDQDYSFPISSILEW

With `COC(=O)[C@]1(Cc2ccccc2N=[N+]=[N-])N=C(c2ccc(OCCCO)cc2)O[C@@H]1c1ccccc1N=[N+]=[N-]`, the composite z-score in [1] was 2.87; in assay [2], 0.825; in [3], 0.188; in assay [4], 0.482; in assay [5], 1.25; in assay [6], -0.0133. In addition, the composite z-score worked out at 0.131 in the assay with Lefty1 and 0.149 in assay [8]. For the same compound, the figures for the z-score in [7] and in [9] were -0.856 and -1.42 (inactive), respectively.

`CC(C)C[C@@H]1NC(=O)[C@H]2C[C@@H](C(=O)NCCCCCCNC(=O)CS)[C@@H](c3cccc(OCCO)c3)N2C1=O`: the composite z-score in [1] came out at 1.19; in assay [2], 1.21; in assay [3], 0.236; in assay [4] it was 0.855; in assay [5], 1.43; in assay [6], 1.64. In addition, the composite z-score is 1.57 in the assay on Lefty1 and 0.96 in assay [8]. Further, the z-score is 1 in assay [7] and -1.05 (inactive) in [9].

As for `COC(=O)[C@@]1(Cc2ccc(OC)cc2)[C@H]2c3cc(C(=O)N(C)C)n(Cc4c(OC)[nH]cc(C)c4=O)c3C[C@H]2CN1C(=O)c1ccccc1`, the composite z-score in assay [1] was -0.13; in assay [2], 0.66; in assay [3] it was 0.66; in assay [4] it was 0.324; in assay [5], 0.326; in assay [6], -0.123. Further, the composite z-score in the assay with Lefty1 was -0.144; in [8], 0.59. Besides, the z-score is 0.539 in assay [7] and 0.151 (inactive) in assay [9].

`[N-]=[N+]=NCc1ccccc1C[C@]1(C(=O)NCC(O)CO)N=C(c2ccc(OCCCO)cc2)O[C@H]1c1ccccc1N=[N+]=[N-]` (stereo not given in full): the composite z-score in assay [1] was 2.99; in assay [2], 1.12; in assay [3] it was 1.66; in [4], 0.188; in assay [5], -0.181; in assay [6], -0.189. Moreover, the composite z-score in the assay with Lefty1 was -0.923; in assay [8], 0.541. In addition, the z-score in assay [7] is 1.63; in assay [9], -6.49 (inactive).

As to `CCCCC=C[C@@H](NC(=O)c1ccc(C(=O)OC)cc1)c1ccccc1`, the composite z-score amounted to 0.59 in assay [1]; 1.05 in assay [2]; 0.694 in assay [3]; 0.875 in [4]; 0.293 in [5]; 0.0889 in assay [6]. In addition, the composite z-score amounted to 0.335 in the assay with Lefty1 and 0.658 in [8]. Besides, the values for the z-score in [7] and in [9] were 0.769 and 1.73 (inactive), respectively.

`CCOC(=O)C[C@H]1[C@H](OC(=O)c2ccccc2-c2ccccc2)[C@@H](NC(=O)c2ccc3ccccc3c2)c2cc(OCCCO)ccc2N1C(=O)c1ccc2ccccc2n1`: the composite z-score was 0.0868 in [1]; 0.635 in [2]; -0.0301 in assay [3]; 0.0467 in [4]; 0.874 in assay [5]; 0.306 in assay [6]. For the same compound, the figures for the composite z-score (in the assay with Lefty1; in assay [8]) were 0.543 and 0.119, respectively. Also, the z-score was 0.988 in assay [7] and 0.667 (inactive) in assay [9].

Regarding `CCN(CC)c1ccc(N2CC=CC34O[C@@H]5/C=C\CCCOC(=O)C5[C@H]3C(=O)N(C(CO)C(C)C)[C@@H]4C2=O)cc1` (stereo not given in full), the composite z-score in assay [1] was 1.02; in assay [2], -1.04; in assay [3] it was 0.409; in assay [4], -1.1; in [5], -0.45; in assay [6], -0.593. Further, the composite z-score was -0.217 with Lefty1 and -0.615 in [8]. Further, the z-score was 0.8 in assay [7] and -0.557 (inactive) in [9].

On to `C=CCC(OC(C)=O)[C@@H]1[C@@H](N(Cc2ccc(-c3ccccc3)cc2)C(=O)Cc2ccc(F)cc2)c2cc(OCCCO)ccc2N1C(=O)c1ccc2ccccc2n1` (stereo not given in full), for which the composite z-score in assay [1] is -0.26; in [2], -0.0475; in assay [3], -0.312; in [4] it was 0.165; in assay [5], 0.177; in assay [6], 0.253. Besides, the results for the composite z-score (in the assay with Lefty1; in assay [8]) were -0.192 and 0.216, respectively. Further, the results for the z-score in assay [7] and in assay [9] were 1.94 and -1.26 (inactive), respectively.

Consider `COc1cc2c(cc1OC)CN(C(=O)[C@@H]1[C@H]3C(=O)O[C@H](c4ccccc4)[C@H](c4ccccc4)N3[C@H](c3ccccc3OCCO)[C@@]13C(=O)Nc1ccc(C#CCNC(N)=O)cc13)CC2`, for which the composite z-score in [1] was determined as 1.62; in assay [2], 0.923; in assay [3], 1.33; in assay [4], 0.933; in [5], 0.741; in [6], 0.748. In addition, the composite z-score in the assay with Lefty1 turned out to be 0.768; in assay [8] it was 0.856. For the same compound, the z-score is -0.864 in assay [7] and -1.64 (inactive) in assay [9].

With `C[N+](C)(C)CCCCCCNC(=O)[C@H]1C[C@H]2C(=O)N3CCC[C@H]3C(=O)N2[C@H]1c1ccc(O)cc1`, the composite z-score was -0.167 in assay [1]; 0.0132 in [2]; -0.166 in [3]; -0.876 in [4]; 1.14 in [5]; 0.693 in [6]. In addition, the results for the composite z-score (in the assay on Lefty1; in assay [8]) were 1.12 and -0.411, respectively. The z-score in [7] is -1.39; in assay [9] it was 0.908 (inactive).

With `NCCCCCCNC(=O)[C@H]1C[C@H]2C(=O)NCC(=O)N2[C@H]1c1cccc(OCCO)c1`, the composite z-score stood at 0.869 in assay [1]; 0.858 in assay [2]; 0.215 in assay [3]; 0.794 in assay [4]; 1.24 in [5]; 1.55 in [6]. In addition, the composite z-score worked out at 1.04 in the assay with Lefty1 and 1.08 in [8]. The figures for the z-score in [7] and in assay [9] were 1.85 and -1.7 (inactive), respectively.
